# IMPase cell inh – cell-permeable inhibitors of inositol monophosphatase (IMPase); P97697; CHO-M1 cells, IP1 accumulation, HTRF TR-FRET ratio; inhibition (IP1 accumulation), % at 46.1 µM; 120,000 tested, under 10 active; active = well fitted curve in the direction sought with a large enough effect in the signal ratio, not every such curve was filed as active; inconclusive = small, poorly fitted or top-dose-only effect, or a change in a side signal; inactive = no such curve, though single readings can be large or run the other way; the % refers to the signal ratio;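 note: cells stimulated with carbachol in lithium chloride buffer; plate controls were DMSO basal wells for no effect and reference inhibitor wells for full effect; higher means more IMPase inhibition seen as more IP1 and lower FRET ratio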
#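 In this qHTS, compounds (final up to 46 uM) act on CHO-M1 cells that are then activated through the M1 receptor with carbachol, in pH 7.4 buffer containing 50 mM LiCl, for 30 min. IP1 accumulation is quantified by the IP-One immunoassay.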
# ALOX12 inhib – blocks human 12-lipoxygenase activity | P18054 | AID 1452 | Potency, µM (highest dose often 57.1 µM), without a hit: at the top dose activity change, negative = inhibition, actives largely listed as inhibitors | purified 12-hLO, xylenol orange hydroperoxide absorbance | 150,000 compounds, 0.12% hits; active = well fitted curve in the direction sought with a large enough effect; inconclusive = small, poorly fitted or top-dose-only effect, or another doubt; inactive = no such curve, though single readings can be large; an effect the other way counts as inactive or inconclusive; note: potency is the fitted concentration of half-maximal effect; nearly all actives have a fitted effect of over 55% in size
#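 Hydroperoxide output read as Fe(III)-xylenol orange absorbance, 573-to-405 nm ratio, after 30 min reaction with 40 uM arachidonic acid. Enzyme: 150 nM purified human 12hLO, 15 min compound preincubation; 25 mM Hepes pH 7.0, room temperature.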
# IMPase Li inh – membrane-permeable IMPase blocker, potentiated with lithium; 210,000 compounds, 0.35% hits; CHO-M1 cells, IP1 TR-FRET (IP-One), carbachol + lithium; AID 1457; Potency, µM (top dose mostly 59.4 µM), for inactives: at the top dose activity, negative = IMPase inhibition, actives largely listed as inhibitors; active = well fitted curve in the direction sought with a large enough effect; inconclusive = small, poorly fitted or top-dose-only effect, or another doubt; inactive = no such curve, though single readings can be large; an effect the other way counts as inactive or inconclusive;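 note: IP1 builds up when IMPase is blocked and the TR-FRET signal falls; potency is the fitted concentration of half-maximal effect; plate controls were basal vehicle for no effect and high inhibitor control for full effect; nearly all actives have a fitted effect of over 50% in size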
#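 Concentration–response in CHO-M1 cells, lithium-potentiated; 30 min at 37C. IP1 detected by competitive TR-FRET after 10 min lysis at RT. Hill-fitted AC50.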
# PNC assembly inh – perinucleolar compartment assembly inhibition; 140,000 compounds, 3.1% hits; PC3M PTB-GFP, PNC prevalence imaging, 16 h; hits give low values; activity change (PNC), negative = inhibition, % at 10 µM;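 active = readout at or below -70, meaning at least 70% loss of cells showing the perinucleolar compartment, a nuclear body marking cancer cells; inconclusive = readout between -30 and a set limit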;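 note: plate controls were DMSO wells for no effect and camptothecin positive control wells for full effect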
#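 PC3M cells stably expressing PTB-GFP, 750–1000 cells/well, treated 16 h at 37 °C with compound (23 nl of library stock), in duplicate. After paraformaldehyde fixation and Hoechst stain, imaged at 20x; PNC prevalence scored by image analysis.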
# ALDH1A1 inh – blocks purified human ALDH1A1 activity | Purified ALDH1A1, NADH fluorescence, propionaldehyde substrate | 220,000 compounds, 7.3% hits | Potency, µM (series often up to 75.3 µM), for inactives: at the highest dose activity, negative = inhibition, hits mostly inhibitors | P00352;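 note: potency is the fitted concentration of half-maximal effect; plate controls were no enzyme wells and a reference inhibitor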
# Target sequence (P00352 whole entry, looked up): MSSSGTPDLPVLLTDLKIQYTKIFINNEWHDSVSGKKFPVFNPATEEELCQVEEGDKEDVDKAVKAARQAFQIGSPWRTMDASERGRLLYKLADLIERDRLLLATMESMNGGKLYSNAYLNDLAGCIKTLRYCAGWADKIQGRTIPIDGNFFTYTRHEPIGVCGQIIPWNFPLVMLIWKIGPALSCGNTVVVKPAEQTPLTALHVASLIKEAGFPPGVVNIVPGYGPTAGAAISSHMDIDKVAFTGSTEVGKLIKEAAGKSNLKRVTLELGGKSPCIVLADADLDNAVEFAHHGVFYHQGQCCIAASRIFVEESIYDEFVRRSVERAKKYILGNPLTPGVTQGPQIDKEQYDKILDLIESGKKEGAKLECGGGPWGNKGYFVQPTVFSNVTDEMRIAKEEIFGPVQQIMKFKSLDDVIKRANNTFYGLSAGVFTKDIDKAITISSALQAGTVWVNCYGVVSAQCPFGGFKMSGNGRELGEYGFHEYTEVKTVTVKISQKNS
# HPGD inh – HPGD (human) dehydrogenase inhibition. purified HPGD, NADH fluorescence kinetic, PGE2 substrate. 150,000 compounds, 4.3% hits. Potency, µM, without a hit: at the top dose activity change, negative = inhibition, actives largely listed as inhibitors. P15428; note: potency is the fitted concentration of half-maximal effect
# Target sequence (P15428 whole entry, looked up): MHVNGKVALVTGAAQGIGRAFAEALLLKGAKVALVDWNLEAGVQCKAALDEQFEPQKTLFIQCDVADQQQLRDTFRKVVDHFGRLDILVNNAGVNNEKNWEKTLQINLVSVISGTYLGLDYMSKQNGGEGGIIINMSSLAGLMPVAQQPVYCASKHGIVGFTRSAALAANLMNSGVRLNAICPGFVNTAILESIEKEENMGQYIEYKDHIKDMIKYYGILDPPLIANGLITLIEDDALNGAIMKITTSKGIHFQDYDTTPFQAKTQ
#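 NADH formation kinetics: reaction with 30 uM PGE2 and 1 mM NAD+ (final), 20 nM enzyme, Tris-HCl pH 8 with Tween 20, after 15 min compound preincubation at room temperature. Fluorescence change, last versus first of five reads.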
# An asterisk follows results filed as active; ? = inconclusive; nt = not tested or not shown; [ ] = another dose, or the depositor's remark. The list is not random: actives were taken first. Their share in the collection is about 11%. Unless noted, calls come from the whole dose curve; as a rule, active = well fitted inhibition curve with a large enough effect (not every such curve was filed as active); inconclusive = small, poorly fitted or top-dose-only effect, or another doubt; inactive = no such curve, though single readings can be large or run the other way. Unless noted, % is set by controls: 0 for no effect and ±100 for the full control effect.
SMILES,IMPase cell inh,ALOX12 inhib,IMPase Li inh,PNC assembly inh,ALDH1A1 inh,HPGD inh
Cc1ccccc1C(=O)/C=C1/c2ccccc2CC(C)(C)N1C,2,6%,1%[38.3 µM],53,?,-22%
COc1ccc(N2C(=O)C(Cl)=C(N(CCO)Cc3ccccc3)C2=O)cc1,2,-11%,-8%[38.3 µM],-125*,-8%,-7%
Cc1ccc(N2C(=O)C3C4C=CC(CNC(=S)N5CCN(c6ccccc6)CC5)(O4)C3C2=O)cc1 (centres undefined),nt,nt,?,nt,0.63µM*,nt
O=C(Nc1ccc2c(c1)OCO2)c1ccc(S(=O)(=O)NCC2CCCO2)cc1 (centres undefined),3,1%,25%[38.3 µM],17,-3%,2%
CCCc1nc2c(sc3nc4c(cc32)COC(C)(C)C4)c(=O)n1CCN(CC)CC,nt,nt,6%,nt,18µM*,nt
O=C(CCNC(=O)c1ccccc1Cl)NC1=NCCS1,nt,nt,1%,nt,9%,nt
Cc1ccc(C(=O)CC2(O)C(=O)N(Cc3ccc4c(c3)OCO4)c3ccccc32)cc1 (centres undefined),15,-28%,19%[38.3 µM],-5,1.4µM*,-18%
COCCNC(=O)c1cc2cc(Cl)cc(Cl)c2oc1=O,nt,nt,-2%,nt,25µM*,nt
COc1cccc(Cn2c(=O)c(C)nc3cnc(N(C)C)nc32)c1,nt,nt,8%,nt,?,nt
Cc1sccc1/C=N/NC(=O)c1cccc2ccccc12,nt,-4%,-5%,-104*,5%,-7%
CCOC(=O)c1c(-c2ccccc2)oc2ccc(NS(=O)(=O)c3ccc(C)cc3)cc12,-12,nt,nt,nt,nt,nt
C/C(N)=C(/C#N)C(=O)COC(=O)c1cc(C)n(-c2ccc(F)cc2)c1C,10,6%,30%[38.3 µM],-129*,13µM*,-27%
Cc1ccc(NC(=O)CSc2nc3ccccc3c(=O)n2CCCC(=O)N2CCCC2)cc1,14,1%,-11%[38.3 µM],?,?,-17%
O=C(CSc1ncnc2sc3c(c12)CCCC3)c1ccccc1,12,1%,9%,?,?,-21%
COc1cccc(OC)c1OCCNC[C@@H]1CSc2ccccc2O1,9,1%,nt,nt,nt,nt
Cc1ccc(C)c(OCCCn2c(-c3ccc(Cl)cc3)nc3ccccc3c2=O)c1,-2,nt,nt,nt,nt,nt
O=C(c1cccc(Br)c1)N1CCN(C(=O)c2cccc(Br)c2)CC1,0,-1%,11%,176,16µM*,-4%
CC(C)=CCC/C(C)=C/CO/N=C1/C[C@@H](O)[C@@H](O)[C@@H]2[C@H]3C(=O)N(c4ccc(F)cc4F)C(=O)[C@@H]3CC[C@H]12,nt,nt,nt,nt,-11%[13.5 µM],nt
Cc1ccc(C(=O)N2CCC(C(N)=O)CC2)cc1C,-1,0%,20%[38.3 µM],36,?,-13%
COc1ccc(Oc2ncc3ncc(=O)n(Cc4ccc(F)cc4)c3n2)cc1,nt,-12%,1%,nt,?,32µM*
COC(=O)C(c1ccccc1Cl)N1CCc2sccc2C1 (centres undefined),nt,-4%[0.00818 µM],14%,nt,-4%,-10%
COc1ccc(N2CCSC2C(=O)NN)cc1 (centres undefined),-3,4%,4%,15,3.2µM*,-15%
CC1(C)CC(=O)C(C=NCCN2CCN(CCCCS(=O)(=O)O)CC2)=C(O)C1,-8[1.84 µM],3%,12%[38.3 µM],?,1%,-5%
CCOc1ccc(N2C(=O)CS/C2=C(\C(Cl)=C(Cl)Cl)[N+](=O)[O-])cc1,7,-8%,6%[38.3 µM],50,22µM*,-5%
CC1(Cn2ccnn2)[C@H](C(=O)O)N2C(=O)C[C@H]2S1(=O)=O (some centres undefined),nt,1%[0.00818 µM],-1%,nt,5%,1%
SMILES,IMPase cell inh,ALOX12 inhib,IMPase Li inh,PNC assembly inh,ALDH1A1 inh,HPGD inh
CCCCNC(=O)c1sc(=S)n2c1[nH]c(=O)c1ccccc12,5,-19%,17%[38.3 µM],-19,?,-21%
COC(=O)Oc1nsnc1N1CCOCC1,-1,-16%,0%[38.3 µM],7,4µM*,14µM*
CCC(=O)N1c2ccccc2-c2nnc(SC)nc2OC1c1ccc(N(C)C)cc1 (centres undefined),nt,-3%,3%,19,16µM*,-5%
CCOc1ccc(S(=O)(=O)NCc2ccccn2)cc1,-5,4%,20%[38.3 µM],-111*,?,-15%
CN(C)c1ccc(NC(=O)COC(=O)CCC(=O)c2ccc(F)cc2)cc1,12,-2%,45%[38.3 µM],48,10µM*,-21%
Cc1ccc(-c2cc(-c3ccccc3)no2)c(O)c1,-12,-3%,4%,38,-10%,-15%
O=C(Nc1nnc(C2CCCCC2)s1)c1ccc(Br)s1,8,-3%,10µM*,7,-1%,3%
CCn1c(CNC(=O)Cc2ccc(OC)cc2)nnc1SCC(=O)c1ccc(Br)cc1,-7,-6%,13%[38.3 µM],-5,?,-11%
CN(C)c1ncc2nc(-c3ccccc3)c(=O)n(Cc3cccs3)c2n1,nt,nt,3%,nt,?,nt
C=CCNC(=O)c1ccc(Cl)cc1Cl,-8,3%,13%[38.3 µM],59,15%,14µM*
COC(=O)c1ccccc1N1CCS(=O)(=O)CC1,nt,nt,2%,nt,3%,nt
Cn1c(CO)cnc1SCC(=O)c1ccc(Cl)cc1,nt,nt,-4%,nt,22µM*,nt
COc1cccc(C2C3=C(Nc4[nH]n(-c5ccccc5)c(=O)c42)c2ccccc2C3=O)c1 (centres undefined),2,0%,4%,?,20µM*,-15%
Cn1cnnc1SC1c2cccc3cccc(c23)C1NS(=O)(=O)c1ccccc1 (centres undefined),nt,3%,-5%,?,?,-14%
CN(C)c1ncc2nc(CCc3ccccc3)c(=O)n(CCc3ccccc3)c2n1,nt,nt,-2%,nt,?,nt
O=c1nc2s/c(=C\c3ccc(-c4ccccc4[N+](=O)[O-])o3)c(=O)n2nc1-c1ccccc1,nt,-19%,4%,?,?,7.9µM*
CCN1CCc2c(OCC(=O)N3CCC(C)CC3)cccc2C1=O,nt,nt,-10%,nt,4%,nt
CCc1cc(C(=O)c2ccc(OC)cc2)c(NC(=O)CN2CCCC2)s1,nt,nt,nt,nt,10µM*,nt
O=c1c(-c2cccs2)nc2cnc(N3CCOCC3)nc2n1-c1ccccc1,nt,nt,-21%,nt,?,nt
Cc1ccccc1-c1nccc(NCCN2CCOCC2)n1,nt,nt,4%,nt,32µM*,nt
Oc1ccccc1/C=N/Nc1nccnc1Cl,-1,-18%,37%[38.3 µM],-88*,3%,-4%
O=[N+]([O-])c1ccc(Cl)c(/C=N/N2CCN(c3ccccc3)CC2)c1,3,-1%,17%[38.3 µM],7,-4%,-24%
CS(=O)(=O)Nc1cccc(-c2ccc3ncnc(N4CCNCC4)c3c2)c1,nt,nt,15%,nt,-3%,nt
COc1ccc2[nH]cc(CCn3ccc(O)c(C/C=C/c4ccccc4)c3=O)c2c1,nt,nt,20%,nt,14µM*,nt
COc1cccc(Cn2c(=O)c(-c3cccs3)nc3cnc(N4CCN(C)CC4)nc32)c1,nt,-4%,21%,nt,-5%,-10%
S=C(c1ccc(-c2cc(Cl)ccc2Cl)o1)N1CCCCC1,nt,-4%,0%,?,3%,7.9µM*
